# In the library only some 8% were active in any assay of this set; here they are far more common.
# KB-3-1 tox: KB-3-1 parental cell cytotoxicity; hit rate 1.4% among 400,000; AID 1347075; KB-3-1 viability, CellTiter-Glo ATP luminescence, 72 h; Potency, µM (titrated, usually from 46.1 µM), usual class: cytotoxic; note: % is set by controls: 0 for no effect and ±100 for the full control effect; nearly all actives have a fitted effect of over 60% in size
#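 Parental KB-3-1 viability, qHTS format: 72 h compound exposure, 37 °C; CellTiter-Glo; media-only wells and DMSO plates as controls; concentration-effect fits on corrected data.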
# SW480 rerep: DNA re-replication induction in SW480 cells; SW480 DNA re-replication, Hoechst DNA content imaging, 48 h; Potency, µM (titrated, usually from 46.1 µM), for inactives: at the highest dose re-replication activation, actives largely listed as activators; hit rate 1.8% among 340,000; AID 624297; note: % of control where 0% means no effect; nearly all actives have a fitted effect of over 55% in size
#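 250 cells/well; 23 nL cpd via pin tool; 48 hr, 37 C, 5% CO2; Hoechst 40 min; imager read of total nuclear intensity, ex 405/em 500-530 nm.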
# KB-V1 cytotox: KB-V1 MDR subline cytotoxicity; hit rate 3.4% among 400,000; KB-V1 MDR cells viability, CellTiter-Glo, 72 h; Potency, µM (doses to about 46.1 µM), actives largely listed as cytotoxic; AID 1347076; note: % is set by controls: 0 for no effect and ±100 for the full control effect; nearly all actives have a fitted effect of over 60% in size
#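 Drug-selected KB-V1 cells, grown in DMEM lacking phenol red with 10% FBS, receive compound titrations; after three days at 37 degrees C, surviving cell ATP is quantified by CellTiter-Glo luminescence and responses normalized and curve-fitted.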
# HT1080 IDH1KD tx: kills HT-1080 cells with IDH1 knockdown; HT-1080 IDH1 knockdown viability, ATP luminescence, 48 h; hit rate 2% among 360,000; Potency, µM (doses to about 46.1 µM), for the others: at the highest dose activity, negative = toxicity, hits mostly cytotoxic; AID 686971;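 note: 0% = DMSO wells and -100% = cell-free medium wells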
#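 IDH1KD HT-1080 cells, 750/well, RPMI + 5% FBS; compound pinned after 2 h settling; 48 h, 37 °C; CellTiter-Glo luminescence; % activity normalised to DMSO and no-cell wells; curves fitted, classed by r2 and efficacy.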
# MCF10A rereplic: inducers of DNA re-replication in MCF 10A breast cells. MCF 10A DNA re-replication, Hoechst nuclear intensity, 48 h. Potency, µM (top dose mostly 46.1 µM), inactives show at the top dose activity, positive = re-replication, hits mostly activators. hit rate 2.9% among 350,000; note: % of control where 0% means no effect; nearly all actives have a fitted effect of over 50% in size
# HT1080-NT tox: kills 2HG-producing HT-1080-NT fibrosarcoma cells | Potency, µM (top dose mostly 46.1 µM), without a hit: at the highest dose activity, negative = less viability, most hits filed as cytotoxic | hit rate 1.6% among 360,000 | HT-1080-NT fibrosarcoma viability, CellTiter-Glo ATP luminescence, 48 h;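 note: NT is the 2HG producing partner of a matched IDH1 knockdown line; 0% = DMSO-treated cells and -100% = media-only wells without cells; nearly all actives have a fitted effect of over 55% in size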
#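 HT-1080-NT; 750 cells/well; 5% FBS RPMI; 48 h compound, 37 degrees C; CellTiter-Glo luminescence; curve fitting and curve-class assignment.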
# Numbers without * were called inactive; i = inactive; ? = inconclusive; · = not tested or not shown; [ ] = dose if it differs, or a comment. Calls come from the whole dose curve; as a rule, active = well fitted curve in the direction sought with a large enough effect; inconclusive = small, poorly fitted or top-dose-only effect, or another doubt; inactive = no such curve, though single readings can be large; an effect the other way counts as inactive or inconclusive. Potency is the fitted concentration of half-maximal effect.
SMILES,KB-3-1 tox,SW480 rerep,KB-V1 cytotox,HT1080 IDH1KD tx,MCF10A rereplic,HT1080-NT tox
CCOc1ccc(C2Nc3ccc4ccccc4c3-c3c2c(=O)oc2ccccc32)cc1 (stereo not drawn),i,?,i,?,5.2µM*,8%
COCCCNC(=O)c1cc2c(=O)n(C)c3ccccc3c2n1C,10µM*,?,16µM*,-27%,27%,-17%
CCc1ccc(NC(=O)C(C)OC(=O)c2ccc(NS(=O)(=O)c3ccc(C)c([N+](=O)[O-])c3)cc2)cc1 (stereo not drawn),23µM*,?,?,?,?,?
Cc1ccc(C)c(OCC(O)CN2CCC(CN3C(=O)c4cccc5cccc(c45)C3=O)CC2)c1 (stereo not drawn),18µM*,-1%,2.6µM*,0%,?,0%
O=C(NC(=S)Nc1cc([N+](=O)[O-])ccc1O)c1ccc2c(c1)OCO2,i,?,?,?,13µM*,?
CCOC(=O)C1CCN(CC(=O)c2c(C)[nH]c3cc(C)ccc23)CC1,i,0%,i,-4%,-1%,-1%
FC(F)(F)c1ccc2c(c1)ncc1c(-c3ccccc3)nn(-c3ccccc3)c12,i,·,i,·,·,·
Cc1nc([N+](=O)[O-])c(Sc2nc3ccccc3[nH]2)n1Cc1ccccc1,i,?,i,6%,?,12%
C=CCC[C@H](Cc1ccc(F)cc1)C(=O)OC[C@H](Cc1c[nH]c2ccccc12)NC(=O)[C@@H](CC=C)CC(=O)N[C@H](CO)Cc1ccccc1,?,4%,i,18µM*,?,21µM*
CCc1nc(Nc2ccc(OC)cc2OC)c2oc3ccccc3c2n1,i,?,i,15µM*,?,?
CCCC(=O)n1nc(-c2ccco2)nc1NCc1ccccc1Cl,i,·,?,·,·,·
COc1ccccc1NC(=O)CSc1nnc2c(n1)[nH]c1ccccc12,i,·,12µM*,·,·,·
C=CCn1c(=NC(=O)c2cc(Cl)sc2Cl)sc2cc(S(N)(=O)=O)ccc21,i,4%,?,?,21µM*,?
CCCOc1cccc(C(=O)Nc2cccc(-c3nc4ncccc4o3)c2C)c1,i,·,?,·,·,·
C[C@H](NC(=O)OC(C)(C)C)c1nnc(SCc2c(F)cccc2Cl)o1,i,·,?,·,·,·
COc1ccc(/C(O)=C/c2nc3ccc(C(=O)NCCc4cccc(C)c4)cc3[nH]c2=O)cc1OC,10µM*,?,i,17%,?,8%
COc1cc(SC)ccc1C(=O)Nc1c(C)cccc1C,i,-7%,?,11%,3%,5%
COc1ccc(Cn2cc(CN3CCc4onc(-c5ccc(Br)cc5)c4C3=O)nn2)cc1,?,·,21µM*,?,·,?
C/C=C(\C)CN1CCC(n2nccc2NC(=O)CCOc2ccccc2)CC1,i,18µM*,i,0%,40%,0%
Cc1ccc(CN2C(=O)c3ccccc3Sc3ccc(C(=O)NCCN4CCOCC4)cc32)cc1,?,?,?,9.2µM*,?,12µM*
COc1ccc(C(=O)N2CCOC2CNC(=O)C(=O)NCc2ccc(Cl)cc2)cc1 (stereo not drawn),i,-6%,23µM*,-10%,2%,-6%
O=C(COc1ccc(Br)cc1)Nc1ccc(C(=O)OC2CCCCC2)cc1,i,·,i,·,·,·
COc1ccc(-n2cccc2/C=C/[N+](=O)[O-])cc1,?,23µM*,?,?,15µM*,-1%
O=C(Nc1ccc(N2CCN(C(=O)c3cccs3)CC2)cc1)c1cccc(F)c1,18µM*,?,?,?,?,-29%
COc1cc(CN2CC(=O)N(c3ccc(C)cc3)C2=S)cc(OC)c1OC,?,-83%,10µM*,-7%,-43%,-6%
SMILES,KB-3-1 tox,SW480 rerep,KB-V1 cytotox,HT1080 IDH1KD tx,MCF10A rereplic,HT1080-NT tox
O=C(NCC1CCCO1)c1cc2c([nH]c3ccccc32)c(-c2cccc(Cl)c2)n1 (stereo not drawn),?,21µM*,?,-25%,?,-25%
CCc1ccc(NC(=O)CN2C(C(=O)OC)=C(c3ccccc3)c3ccccc3S2(=O)=O)cc1,i,·,?,·,·,·
CC(=O)NC(=S)Nc1cccc2c(C)cc(C)nc12,i,13%,?,0%,0%,3%
CCN(CC)C(=O)CSc1nnc(SC(C)C(=O)NC2CC2)s1 (stereo not drawn),i,0%,26µM*,17%,-4%,-3%
Cc1cc[n+](CC(=O)c2ccc(NC(=O)c3ccccc3)cc2)c2ccccc12,10µM*,29%,i,-21%,?,?
CCOc1ccc(C2C=C(c3ccc(F)cc3)Nc3ncnn32)cc1 (stereo not drawn),i,3%,i,-2%,-1%,2%
CCOc1cc(C(=O)Nc2cc(C)ccn2)cc(OCC)c1OCC,?,16%,i,-23%,?,-17%
O=C(NCC(c1ccco1)N1CCCC1)c1cc2cc(Cl)ccc2o1 (stereo not drawn),i,11%,9.2µM*,-10%,?,-10%
COc1nc(SC)nc(Cl)c1Cc1ccc(OC(C)C)cc1,i,7%,i,2%,12%,5%
COc1ccc(-c2nc(-c3cccnc3)no2)cc1OC,i,-9%,i,2%,1%,12%
COc1ccc(CCNC(=O)CCc2ccc(S(=O)(=O)NC(C)C)cc2)cc1OC,i,-12%,i,1%,-6%,26%
CC(=O)c1c(C)[nH]c(C(=O)CSc2nnc(-c3ccccc3)n2Cc2ccc3c(c2)OCO3)c1C,i,?,?,23µM*,?,?
FC(F)Oc1ccc(-c2csc(=Nc3cccnc3)n2CC2CCCO2)cc1 (stereo not drawn),i,1%,i,-25%,?,-4%
NS(=O)(=O)c1ccc(N/N=C2/CCCCC2C2CCCCC2)c([N+](=O)[O-])c1 (stereo not drawn),?,?,i,?,12µM*,18µM*
O=C(NNc1ccccc1)C(CCO)C(=O)NNc1ccccc1,i,?,i,6.5µM*,12µM*,7.3µM*
Nc1c(C(=O)c2ccccc2)sc2c1c(=O)[nH]c(=O)n2-c1ccccc1,i,-10%,15µM*,-18%,8%,-12%
O=C(CSc1nnc(Cn2nnc3ccccc32)o1)Nc1ccc(Cl)cc1,i,0%,i,13%,-2%,6%

# High-throughput results deposited in PubChem by National Center for Advancing Translational Sciences (NCATS).
